Experimental data taken from PubChem BioAssay AID651663 (NMMLSC, 2012).
Active and inactive are the calls of the source.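 How the source made its calls: active means fitted half-maximal signal drop concentration below 100 µM; inactive means the rest.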

Molecular target: ATP-binding cassette sub-family B member 6 (Homo sapiens) (UniProt Q9NP58)
Assay: ABCB6 transporter inhibitors, porphyrin accumulation, dose response, flow cytometry, K562-ABCB6 cells, powder set 01 (AID 651663)
Conditions: 1 h; series mostly up to 100 µM; response % of control, lower = inhibition: at the top concentration

Chain of ATP-binding cassette sub-family B member 6 (Homo sapiens) (Q9NP58 whole entry, looked up): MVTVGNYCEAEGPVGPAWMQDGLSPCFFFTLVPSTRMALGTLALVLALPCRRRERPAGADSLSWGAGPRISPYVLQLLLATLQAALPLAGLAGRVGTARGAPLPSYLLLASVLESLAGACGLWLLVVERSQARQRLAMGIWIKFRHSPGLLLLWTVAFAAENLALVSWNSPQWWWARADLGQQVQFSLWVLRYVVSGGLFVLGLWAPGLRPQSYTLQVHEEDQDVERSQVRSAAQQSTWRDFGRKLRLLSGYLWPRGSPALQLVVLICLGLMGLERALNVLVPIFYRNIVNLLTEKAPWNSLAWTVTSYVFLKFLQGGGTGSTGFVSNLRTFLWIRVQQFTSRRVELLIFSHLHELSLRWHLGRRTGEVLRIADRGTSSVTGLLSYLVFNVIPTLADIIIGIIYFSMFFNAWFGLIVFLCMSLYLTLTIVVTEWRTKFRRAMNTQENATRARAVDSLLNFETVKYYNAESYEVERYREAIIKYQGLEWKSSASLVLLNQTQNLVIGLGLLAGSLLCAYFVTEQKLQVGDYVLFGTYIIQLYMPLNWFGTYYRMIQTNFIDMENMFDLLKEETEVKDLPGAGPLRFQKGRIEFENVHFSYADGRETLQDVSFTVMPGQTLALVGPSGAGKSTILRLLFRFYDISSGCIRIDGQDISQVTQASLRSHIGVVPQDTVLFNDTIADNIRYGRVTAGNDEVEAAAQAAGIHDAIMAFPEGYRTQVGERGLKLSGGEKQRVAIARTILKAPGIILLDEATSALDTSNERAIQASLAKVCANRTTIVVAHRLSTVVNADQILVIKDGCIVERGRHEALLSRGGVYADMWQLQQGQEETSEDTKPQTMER

Response % of control, lower = inhibition, inactive:
CCc1ccc(NC(=O)c2nc(S(=O)(=O)Cc3ccccc3)ncc2Cl)cc1 79.5%
CC(=O)Nc1ccc(NC(=O)c2nc(S(=O)(=O)Cc3cccc(C)c3)ncc2Cl)cc1 360%
CC(=O)Nc1ccc(NC(=O)c2nc(S(=O)(=O)Cc3ccccc3)ncc2Cl)cc1 78.9%
CCOc1ccccc1NC(=O)c1nc(S(=O)(=O)Cc2cccc(C)c2)ncc1Cl 91.9%
